Holding throughout (assay): NCI-60 one-dose screen, 48 h (100 = growth as untreated, 0 = no growth, -100 = all killed)
Common to all, as to details: 10 µM unless noted

For experiment [1], the system named is NCI-H23 lung.
Experiment [2] concerns NCI-H226 lung.
Experiment [3] has as its system NCI-H322M lung.
The test system of experiment [4] is HOP-62 NSCLC.
Experiment [5] concerns NCI-H460 lung.
Experiment [6] concerns HOP-92 NSCLC.
Experiment [7] has as its system NCI-H522 lung.
Experiment [8] concerns A549/ATCC NSCLC.
Experiment [9] concerns 786-0 renal.
Experiment [10] has as its system COLO 205 colon.
Experiment [11] deals with DU-145 prostate.
Experiment [12] concerns MALME-3M melanoma.
Experiment [13] deals with MDA-MB-231 breast.
Experiment [14] deals with RXF 393 renal.
In experiment [15] the test system is SF-268 CNS.
For experiment [16], the system named is SF-295 CNS.
The test system of experiment [17] is SF-539 CNS.
Experiment [18] concerns UACC-257 melanoma.
Experiment [19] relates to M14 melanoma.

Compounds without any hit were thinned out: in the full panel of roughly 83,000, 20% have a hit.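 Cells were grown in 96-well plates and exposed to the test compound at a single concentration for 48 hours; results are reported as percent growth, with values below 10 considered active.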 A number with no mark means an inactive call. Active and inactive are the calls of the source.

Take `O=C(Cn1c2ccccc2c2ccncc21)N/N=C/c1c[nH]c2ccccc12`: the growth in experiment [1] is 48.3%; in experiment [2], 73.3%; in experiment [3], 72.8%; in [4] it was 55.5%; in [5] it was 1.47% (active); in experiment [6] it was 61.2%. Besides, the growth is 58.8% in experiment [7]; 25.2% in experiment [8]; 44% in [9]; 88.2% in experiment [10]; 53.5% in experiment [11]; 43.7% in experiment [12]. Moreover, the growth was 19.6% in experiment [13]; 49.2% in experiment [14]; 71.4% in experiment [15]; 87.5% in [16]; 86.4% in experiment [17]; 88.3% in [18]. Besides, the growth in experiment [19] is 68.2%.
As to `O=C(O)c1cn(C2CC2)c2cc(N3CCN(C(=O)CSc4nc(NS(=O)(=O)c5ccccc5)cc(=O)[nH]4)CC3)c(F)cc2c1=O`, the growth is 94.3% in experiment [1]; 96.2% in experiment [2]; 92.5% in experiment [3]; 116% in experiment [4]; 96.2% in [5]; 106% in [6]. Further, the growth in experiment [7] was 95.6%; in experiment [8], 110%; in experiment [9], 111%; in experiment [10], 109%; in experiment [11], 101%; in [12], 82.4%. Besides, the growth in [13] was 100%; in experiment [14] it was 112%; in experiment [15] it was 93.7%; in [16], 104%; in experiment [17] it was 98.1%; in [18] it was 95%. In [19], the growth was 83.7%.
Take `Cc1cn(-c2nc3c(c(NCc4ccccc4)n2)COCC3)c2cccc(C(N)=O)c12`: the growth in [1] was 58.8% [0.5 µM]; in [2] it was 56.4% [0.5 µM]; in [3] it was 98.8% [0.5 µM]; in experiment [4] it was 76.3% [0.5 µM]; in experiment [5] it was 45.8% [0.5 µM]; in [6] it was 87.7% [0.5 µM]. Also, the growth in [7] is 69.5% [0.5 µM]; in experiment [8], 84% [0.5 µM]; in experiment [9], 40.9% [0.5 µM]; in experiment [10], 87.8% [0.5 µM]; in experiment [11], 87.6% [0.5 µM]; in [12], 82.9% [0.5 µM]. For the same compound, the growth in experiment [13] was 58.5% [0.5 µM]; in experiment [14], 43.6% [0.5 µM]; in [15], 76.9% [0.5 µM]; in [16] it was 36.1% [0.5 µM]; in experiment [17], 84.6% [0.5 µM]; in experiment [18], 68.1% [0.5 µM]. Further, the growth in [19] was 55.2% [0.5 µM].
For the compound `FC(F)(F)c1cn(CC2CNC2)c2ncnc(Cl)c12`, the growth is 104% in experiment [1]; 102% in experiment [2]; 111% in experiment [3]; 102% in experiment [4]; 105% in experiment [5]; 114% in experiment [6]. The growth is 89.7% in experiment [7]; 94.3% in [8]; 107% in experiment [9]; 106% in [10]; 108% in experiment [11]; 122% in experiment [12]. Further, the growth in experiment [13] was 100%; in experiment [14], 112%; in experiment [15], 99.2%; in [16], 100%; in experiment [17], 109%; in experiment [18], 85.6%. In experiment [19], the growth was 109%.
For `Fc1cccc(F)c1C#Cc1ccc2cccnc2c1`, the growth is 79.5% in experiment [1]; 101% in experiment [2]; 89.8% in experiment [3]; 89.5% in experiment [4]; 86% in experiment [5]; 82.4% in [6]. For the same compound, the growth in [7] was 75.8%; in experiment [8], 82.6%; in [9], 113%; in experiment [10], 96.4%; in experiment [11] it was 96.5%; in [12], 90.3%. In addition, the growth in experiment [13] is 78%; in [14], 101%; in experiment [15], 88.6%; in experiment [16], 101%; in experiment [17], 102%; in experiment [18], 88.2%. In addition, the growth in experiment [19] was 95.7%.
Turning to `CCc1c2cc(Cl)ccc2n2cc(Cc3ccccc3)[nH]c(=O)c12`, the growth is 94.3% in [1]; 100% in experiment [2]; 83.7% in experiment [3]; 103% in experiment [4]; 90.9% in experiment [5]; 96% in [6]. In addition, the growth was 104% in experiment [7]; 106% in [8]; 109% in experiment [9]; 97.5% in [10]; 104% in experiment [11]; 85.3% in experiment [12]. In addition, the growth in experiment [13] is 97.4%; in [14], 116%; in experiment [15], 95.4%; in experiment [16], 98.1%; in experiment [17], 103%; in experiment [18], 104%. Besides, the growth in experiment [19] was 99.9%.
Turning to `C=C1C(=O)O[C@H]2[C@H]1CC/C(COC(=O)c1ccc3ccccc3c1)=C\CC[C@@]1(C)O[C@@H]21`, the growth is 2.6% (active) in experiment [1]; -82.3% (active) in experiment [2]; 45% in experiment [3]; -29.2% (active) in [4]; 8.67% (active) in [5]; -73.3% (active) in [6]. In addition, the growth in experiment [7] is -77.3% (active); in experiment [8], -52.7% (active); in experiment [9], -85.1% (active); in [10] it was -71.1% (active); in [11], -81.1% (active); in experiment [12], -75.8% (active). Moreover, the growth was -62.3% (active) in experiment [13]; -91% (active) in experiment [14]; -41% (active) in experiment [15]; 43.1% in experiment [16]; -94.9% (active) in experiment [17]; -24.6% (active) in experiment [18]. The growth in experiment [19] is -58.8% (active).
For the compound `Cc1ccn2cc(Cc3cc(=O)oc4c3ccc3ccccc34)c(=O)nc2c1`, the growth was 96.6% in experiment [1]; 96.6% in experiment [2]; 101% in experiment [3]; 91.7% in [4]; 106% in experiment [5]; 98.8% in experiment [6]. Also, the growth in experiment [7] is 75.1%; in [8] it was 89.9%; in experiment [9] it was 95.5%; in experiment [10] it was 102%; in [11], 110%; in experiment [12] it was 99.8%. For the same compound, the growth is 97.6% in experiment [13]; 106% in experiment [14]; 94.8% in [15]; 96.1% in [16]; 93.7% in experiment [17]; 86.3% in [18]. Moreover, the growth in experiment [19] was 96.8%.

The values are drawn from PubChem BioAssay (NCI).
